The source of these data is PubChem BioAssay (EPA / NIEHS).

The source made the active and inactive calls. How the source made its calls: active means hit-call score of the fitted dose curve at least 0.9, where 1 is the maximum; inactive means score below 0.9.

Holding throughout (conditions): mRNA level, 48 h; actives raise or lower the signal
Read-out in one assay: BCL2L11 (gene 10018)
In words: LTEA_HepaRG_BCL2L11: Life Technologies and Expression Analysis (LTEA) Assay for Bcl-2 (BCL2L11) gene using HepaRG (AID 2283473). In a few lines:
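HepaRG, 48 h exposure, 8-pt half-log series from 100 uM in 0.5% DMSO, duplicates; qRT-PCR (Fluidigm TaqMan) for BCL2L11, housekeeping-normalized; bidirectional curve fit relative to DMSO baseline.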

Read-out in assay [1]: Apolipoprotein A-V (APOA5) gene, APOA5 (gene 116519)
In words: LTEA_HepaRG_APOA5: Life Technologies and Expression Analysis (LTEA) Assay for Apolipoprotein A-V (APOA5) gene using HepaRG (AID 2283474). In a few lines:
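HepaRG, 48 h chemical exposure in serum-free induction medium, 8-pt half-log series (top 100 uM), 0.5% DMSO vehicle, duplicates. Readout: APOA5 mRNA by qRT-PCR, housekeeping-normalized; bidirectional fit vs DMSO baseline.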

Read-out in assay [2]: Apoptosis regulator Bcl-2 (Homo sapiens) (UniProt P10415)
In words: LTEA_HepaRG_BCL2: Life Technologies and Expression Analysis (LTEA) Assay for Bcl-2 gene using HepaRG (AID 2283475). In a few lines:
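qRT-PCR of BCL2 transcript, normalized to three housekeeping genes (ACTB, GAPDH, POLR2A), after 48 h chemical exposure of HepaRG cells; concentrations top 100 uM with half-log dilutions, 0.5% DMSO vehicle, duplicates; changes up or down fitted relative to vehicle.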

Read-out in assay [3]: Bcl-2 (BID) gene, BID (gene 637)
In words: LTEA_HepaRG_BID: Life Technologies and Expression Analysis (LTEA) Assay for Bcl-2 (BID) gene using HepaRG (AID 2283476). In a few lines:
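Duplicate 48 h treatments of HepaRG cells in serum-free induction medium spanned 100 uM downward in half-log steps, 0.5% DMSO. Transcript change quantified by qRT-PCR against three housekeeping genes, fitted up or down versus DMSO.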

Read-out in another assay: Caspase-3 (Homo sapiens) (UniProt P42574)
In words: LTEA_HepaRG_CASP3: Life Technologies and Expression Analysis (LTEA) Assay for cysteine-aspartic acid protease (CASP3) using HepaRG (AID 2283477). Put shortly: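 HepaRG, 48 h exposure, 8 conc. (top 100 uM, half-log steps, duplicate), 0.5% DMSO vehicle; qRT-PCR of CASP3 transcript, housekeeping-normalised (ACTB/GAPDH/POLR2A); bidirectional curve fit vs DMSO baseline.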

Read-out in assay [4]: Cytochrome P450 (CYP24A1), CYP24A1 (gene 1591)
In words: LTEA_HepaRG_CYP24A1: Life Technologies and Expression Analysis (LTEA) Assay for Cytochrome P450 (CYP24A1) using HepaRG (AID 2283478). Put shortly:
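qRT-PCR read-out: CYP24A1 transcript levels normalized to three housekeeping genes, bidirectional curve fits against 0.5% DMSO baseline. Human HepaRG cells treated 48 h with chemicals at eight concentrations from 100 uM in half-log steps.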

Read-out in assay [5]: Cytochrome P450 (CYP1A2), CYP1A2 (gene 1544)
In words: LTEA_HepaRG_CYP1A2: Life Technologies and Expression Analysis (LTEA) Assay for Cytochrome P450 (CYP1A2) using HepaRG (AID 2283479). In a few lines: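 HepaRG, 48 h exposure, top 100 uM, half-log 8-pt, 0.5% DMSO vehicle, duplicates. Readout: TaqMan qRT-PCR of CYP1A2 mRNA, housekeeping-normalized (ACTB/GAPDH/POLR2A). Gain/loss fit relative to DMSO baseline.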

Read-out in assay [6]: cysteine-aspartic acid protease (CASP8), CASP8 (gene 841)
In words: LTEA_HepaRG_CASP8: Life Technologies and Expression Analysis (LTEA) Assay for cysteine-aspartic acid protease (CASP8) using HepaRG (AID 2283480). In a few lines:
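Concentration-response in duplicate up to 100 uM (half-log steps, 0.5% DMSO) on differentiated HepaRG cultures for 48 h. Expression change of CASP8 mRNA is determined by TaqMan qRT-PCR with housekeeping-gene normalization.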

Read-out in assay [7]: Cytochrome P450 (CYP2B6), CYP2B6 (gene 1555)
In words: LTEA_HepaRG_CYP2B6: Life Technologies and Expression Analysis (LTEA) Assay for Cytochrome P450 (CYP2B6) using HepaRG (AID 2283481). In a few lines: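 Read-out is CYP2B6 mRNA by TaqMan qRT-PCR, normalized to three housekeeping genes and fitted bidirectionally against 0.5% DMSO baseline. Human HepaRG cells received test chemicals for 48 h, top concentration 100 uM, half-log dilutions.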

Read-out in assay [8]: Cytochrome P450 2C19 (Homo sapiens) (UniProt P33261)
In words: LTEA_HepaRG_CYP2C19: Life Technologies and Expression Analysis (LTEA) Assay for CYP2C19 using HepaRG (AID 2283482). In a few lines:
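HepaRG, 48 h chemical exposure, 8-pt half-log series from 100 uM in 0.5% DMSO, duplicates. Readout: CYP2C19 mRNA by TaqMan qRT-PCR, housekeeping-normalized. Bidirectional fit vs DMSO baseline; phenobarbital 1mM as induction control.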

Read-out in another assay: CYP2C8 (gene 1558)
In words: LTEA_HepaRG_CYP2C8: Life Technologies and Expression Analysis (LTEA) Assay for CYP2C8 using HepaRG (AID 2283483). In a few lines: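 This is a transcriptional endpoint in HepaRG cultures: 48 h exposure, highest concentration 100 uM. CYP2C8 mRNA is quantified by TaqMan qRT-PCR.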

Read-out in the next assay: CYP2C9 (gene 1559)
In words: LTEA_HepaRG_CYP2C9: Life Technologies and Expression Analysis (LTEA) Assay for CYP2C9 using HepaRG (AID 2283484). Put shortly:
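Eight-point concentration-response (highest 100 uM, half-log dilutions) in HepaRG cells for 48 h; CYP2C9 expression by qRT-PCR normalized to ACTB, GAPDH, POLR2A. Bidirectional fit, DMSO baseline.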

Read-out in the next assay: CYP2E1 (gene 1571)
In words: LTEA_HepaRG_CYP2E1: Life Technologies and Expression Analysis (LTEA) Assay for CYP2E1 using HepaRG (AID 2283485). Put shortly: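 CYP2E1 transcript measured by Fluidigm qRT-PCR against three housekeeping genes in human HepaRG cells treated 48 h (top 100 uM, half-log steps, 0.5% DMSO vehicle). Gain or loss fitted relative to DMSO baseline.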

Read-out in a further assay: CYP4A11 (gene 1579)
In words: LTEA_HepaRG_CYP4A11: Life Technologies and Expression Analysis (LTEA) Assay for CYP4A11 using HepaRG (AID 2283486). In a few lines: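 CYP4A11 transcript levels were quantified by TaqMan qRT-PCR after HepaRG human liver cells were treated for 48 hours with test chemicals (top 100 uM, half-log dilutions, 0.5% DMSO). Gain or loss of signal was fitted relative to DMSO.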

Read-out in assay [9]: Cytochrome P450 3A4 (Homo sapiens) (UniProt P08684)
In words: LTEA_HepaRG_CYP3A4: Life Technologies and Expression Analysis (LTEA) Assay for CYP3A4 using HepaRG (AID 2283487). In a few lines:
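Differentiated HepaRG cells in serum-free induction medium exposed in duplicate for 48 h to 8 half-log concentrations up to 100 uM in 0.5% DMSO. CYP3A4 mRNA measured by qRT-PCR normalized to ACTB, GAPDH and POLR2A; bidirectional fit versus DMSO.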

Read-out in assay [10]: DNA damage-inducible transcript 3 (DDIT3), DDIT3 (gene 1649)
In words: LTEA_HepaRG_DDIT3: Life Technologies and Expression Analysis (LTEA) Assay for DNA damage-inducible transcript 3 (DDIT3) using HepaRG (AID 2283488). Put shortly: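 DDIT3 transcript was quantified by qRT-PCR with ACTB/GAPDH/POLR2A normalization after 48 h chemical treatment of differentiated HepaRG cells in 0.5% DMSO. Dosing was eight-point, half-log, top 100 uM, duplicate wells. Curves fitted bidirectionally versus DMSO.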

Read-out in assay [11]: Pro-epidermal growth factor (Homo sapiens) (UniProt P01133)
In words: LTEA_HepaRG_EGF: Life Technologies and Expression Analysis (LTEA) Assay for Epidermal growth factor (EGF) using HepaRG (AID 2283489). In a few lines: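 qRT-PCR readout of EGF transcript after 48 h chemical exposure of HepaRG cells; eight concentrations from 100 uM down in half-log steps, duplicate wells, 0.5% DMSO vehicle. Bidirectional curve fitting against DMSO baseline.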

Read-out in assay [12]: Early growth response protein 1 (EGR1) transcription factor, EGR1 (gene 1958)
In words: LTEA_HepaRG_EGR1: Life Technologies and Expression Analysis (LTEA) Assay for Early growth response protein 1 (EGR1) transcription factor using HepaRG (AID 2283490). Put shortly: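 EGR1 expression change in human HepaRG after 48 h chemical exposure, assessed by housekeeping-normalized qRT-PCR; concentration-response up to 100 uM, fitted in both directions against DMSO controls.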

Read-out in assay [13]: Ezrin (EZR), EZR (gene 7430)
In words: LTEA_HepaRG_EZR: Life Technologies and Expression Analysis (LTEA) Assay for Ezrin (EZR) using HepaRG (AID 2283491). Put shortly: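 Differentiated human HepaRG cells, 48 h after plating, were exposed in serum-free induction medium for 48 hours to eight half-log concentrations up to 100 uM in 0.5% DMSO. EZR mRNA was measured by TaqMan qRT-PCR, normalized to ACTB, GAPDH and POLR2A, and fitted bidirectionally against DMSO.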

Read-out in assay [14]: Cytochrome P450 3A7 (Homo sapiens) (UniProt P24462)
In words: LTEA_HepaRG_CYP3A7: Life Technologies and Expression Analysis (LTEA) Assay for CYP3A7 using HepaRG (AID 2283492). Put shortly: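 CYP3A7 transcript levels were read by TaqMan qRT-PCR on Fluidigm arrays after 48 h chemical exposure of human HepaRG cells, with housekeeping-gene normalisation. Eight half-log concentrations up to 100 uM in 0.5% DMSO were tested in duplicate.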

Cytochrome P450 3A7 (Homo sapiens), sequence (P24462 whole entry, looked up): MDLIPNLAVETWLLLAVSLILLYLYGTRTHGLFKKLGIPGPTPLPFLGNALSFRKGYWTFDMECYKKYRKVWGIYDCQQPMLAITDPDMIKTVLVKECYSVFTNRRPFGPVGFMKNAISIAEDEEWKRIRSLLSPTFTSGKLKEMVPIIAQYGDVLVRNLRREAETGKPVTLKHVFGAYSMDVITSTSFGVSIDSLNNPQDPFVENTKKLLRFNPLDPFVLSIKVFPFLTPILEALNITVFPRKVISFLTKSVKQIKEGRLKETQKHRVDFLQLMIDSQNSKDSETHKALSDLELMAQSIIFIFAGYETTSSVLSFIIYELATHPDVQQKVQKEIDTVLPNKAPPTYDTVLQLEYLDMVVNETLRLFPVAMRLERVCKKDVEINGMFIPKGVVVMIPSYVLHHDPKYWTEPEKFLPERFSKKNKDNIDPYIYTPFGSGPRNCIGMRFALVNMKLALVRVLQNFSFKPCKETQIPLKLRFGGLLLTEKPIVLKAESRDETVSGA
Apoptosis regulator Bcl-2 (Homo sapiens), sequence (P10415 whole entry, looked up): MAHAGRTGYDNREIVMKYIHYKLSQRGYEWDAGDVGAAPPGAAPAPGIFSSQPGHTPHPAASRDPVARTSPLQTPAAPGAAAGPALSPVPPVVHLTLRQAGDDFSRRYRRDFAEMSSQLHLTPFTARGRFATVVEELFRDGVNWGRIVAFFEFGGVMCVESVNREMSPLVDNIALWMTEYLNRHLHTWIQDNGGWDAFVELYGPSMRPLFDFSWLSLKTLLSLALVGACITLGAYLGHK
Cytochrome P450 2C19 (Homo sapiens), sequence (P33261 whole entry, looked up): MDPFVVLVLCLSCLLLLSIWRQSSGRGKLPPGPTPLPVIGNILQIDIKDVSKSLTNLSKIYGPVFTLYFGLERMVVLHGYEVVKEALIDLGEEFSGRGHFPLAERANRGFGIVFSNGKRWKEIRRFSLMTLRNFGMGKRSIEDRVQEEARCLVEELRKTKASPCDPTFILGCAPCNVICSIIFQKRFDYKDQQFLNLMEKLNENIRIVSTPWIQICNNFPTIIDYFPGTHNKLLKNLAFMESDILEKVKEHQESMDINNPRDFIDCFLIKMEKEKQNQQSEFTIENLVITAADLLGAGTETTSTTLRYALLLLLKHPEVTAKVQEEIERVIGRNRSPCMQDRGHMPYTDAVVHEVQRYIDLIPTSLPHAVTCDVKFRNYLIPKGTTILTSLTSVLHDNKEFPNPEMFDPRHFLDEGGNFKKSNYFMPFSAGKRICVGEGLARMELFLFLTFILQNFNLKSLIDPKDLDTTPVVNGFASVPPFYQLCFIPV
Caspase-3 (Homo sapiens), sequence (P42574 whole entry, looked up): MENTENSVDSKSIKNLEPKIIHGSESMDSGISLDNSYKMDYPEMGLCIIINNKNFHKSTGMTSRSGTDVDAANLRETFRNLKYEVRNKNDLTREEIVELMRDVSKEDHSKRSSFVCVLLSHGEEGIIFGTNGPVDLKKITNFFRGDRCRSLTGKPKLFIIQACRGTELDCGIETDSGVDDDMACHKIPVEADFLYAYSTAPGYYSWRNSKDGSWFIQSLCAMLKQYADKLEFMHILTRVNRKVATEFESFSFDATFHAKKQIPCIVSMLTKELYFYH
Cytochrome P450 3A4 (Homo sapiens), sequence (P08684 whole entry, looked up): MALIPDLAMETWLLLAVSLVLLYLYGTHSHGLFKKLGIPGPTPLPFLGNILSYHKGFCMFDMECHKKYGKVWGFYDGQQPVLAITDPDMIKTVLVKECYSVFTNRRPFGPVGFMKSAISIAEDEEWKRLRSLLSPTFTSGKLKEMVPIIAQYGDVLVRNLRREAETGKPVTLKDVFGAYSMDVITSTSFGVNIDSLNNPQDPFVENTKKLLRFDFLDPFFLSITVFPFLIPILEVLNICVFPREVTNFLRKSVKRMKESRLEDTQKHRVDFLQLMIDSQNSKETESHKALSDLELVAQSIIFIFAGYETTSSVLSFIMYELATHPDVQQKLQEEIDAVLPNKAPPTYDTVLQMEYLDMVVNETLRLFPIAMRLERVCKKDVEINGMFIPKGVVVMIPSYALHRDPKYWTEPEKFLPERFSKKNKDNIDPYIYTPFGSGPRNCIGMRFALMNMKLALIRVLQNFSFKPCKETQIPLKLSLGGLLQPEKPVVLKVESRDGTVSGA

As usually defined, the AC50 is the concentration giving half of the maximal activity seen. `Cc1cccc(N)c1N`: the concentration at half-maximal activity (AC50) with BCL2L11 (gene 10018) was 9.92 µM (active); in assay [1], 37.6 µM (active); in assay [5], 8.42 µM (active); with CYP2C8 (gene 1558) it was 50 µM (active); in the assay with CYP2C9 (gene 1559), 50 µM (active); with CYP2E1 (gene 1571) it was 58.1 µM (active). Besides, the concentration at half-maximal activity (AC50) in the assay with CYP4A11 (gene 1579) is 86.1 µM (active). Also, the compound was called inactive (in assay [2]; in [3]; in the assay with Caspase-3 (Homo sapiens); in assay [4]; in [6]; in assay [7]). The call in [8], in assay [9], in assay [10], in [11], in [12] and in [13] was inactive. Also, in assay [14], the call was inactive.
Turning to `N#CC(Br)(Br)C(N)=O`, the outcome (with BCL2L11 (gene 10018); in assay [1]; in assay [2]; in assay [3]; in the assay with Caspase-3 (Homo sapiens); in assay [4]) was inactive. Moreover, the outcome (in [5]; in assay [6]; in [7]; in assay [8]; with CYP2C8 (gene 1558); with CYP2C9 (gene 1559)) was inactive. Further, the call (with CYP2E1 (gene 1571); in the assay with CYP4A11 (gene 1579); in assay [9]; in assay [10]; in assay [11]; in assay [12]) was inactive. Besides, the compound was called inactive in assay [13] and in [14].
`c1ccc(N=Nc2ccccc2)cc1`: the outcome (in the assay with BCL2L11 (gene 10018); in assay [1]; in assay [2]; in [3]; in the assay with Caspase-3 (Homo sapiens); in assay [4]) was inactive. For the same compound, the compound was classed as inactive (in assay [6]; in [7]; in assay [8]; in the assay with CYP2C8 (gene 1558); with CYP2C9 (gene 1559); with CYP2E1 (gene 1571)). Moreover, the outcome (with CYP4A11 (gene 1579); in [10]; in assay [11]; in assay [12]; in [13]; in [14]) was inactive. Moreover, in [5], the AC50 was 50 µM (active).
